From PubChem BioAssay AID1159580 (chemical genetic matrix, 2015)
Out of some 5,500 compounds screened, about 2,000 (36%) were called active. Not shown: some 18% with an inconclusive outcome. Rule as the data show it: active = normalized growth mostly below about 0.91 (no sharp cut-off); inconclusive = no clear call, values can overlap the other calls; inactive = mostly above about 0.92. The list shows a part of the results.

Assay: chemical genetic growth profiling, strain panel (AID 1159580);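 also: tested at 20 µM; growth read once vehicle control cultures reached saturation at 30 °C; 1 = growth at the plate median or of vehicle wells; lower values mean less growth of the strain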
Details: growth OD

Measured: normalized growth

CC(=O)O[C@H]1CC[C@]2(C)C3CC(=O)[C@]4(C)C(C(C)=O)=CCC4C3CC[C@H]2C1 (stereo partly drawn)
active: S. cerevisiae deletion strains, locus YKR001C, strain vps1, active compounds read low 0.897 | S. cerevisiae deletion strains, locus YLR418C, strain cdc73, active compounds read low 0.839 | S. cerevisiae deletion strains, locus YNL071W, strain lat1, active compounds read low 0.91
inactive: S. cerevisiae deletion strains, locus YJL187C, strain SWE1 (second series), active compounds read low 1.01 | S. cerevisiae deletion strains, locus YJR043C, strain POL32, active compounds read low 1.01 | S. cerevisiae deletion strains, locus YKL009W, strain mrt4, active compounds read low 0.965 | S. cerevisiae deletion strains, locus YKL068W, active compounds read low 0.988 | S. cerevisiae deletion strains, locus YKL085W, strain MDH1 (second series), active compounds read low 0.992 | S. cerevisiae deletion strains, locus YKL085W, strain MDH1, active compounds read low 0.992 | S. cerevisiae deletion strains, locus YKL160W, strain elf1, active compounds read low 0.996 | S. cerevisiae deletion strains, locus YKR026C, strain gcn3, active compounds read low 0.972 | S. cerevisiae deletion strains, locus YKR091W, strain srl3, active compounds read low 0.993 | S. cerevisiae deletion strains, locus YLL001W, strain dnm1, active compounds read low 0.986 | S. cerevisiae deletion strains, locus YLL026W, active compounds read low 0.994 | S. cerevisiae deletion strains, locus YLL041C, strain sdh2, active compounds read low 0.991 | S. cerevisiae deletion strains, locus YLR027C, strain aat2, active compounds read low 0.993 | S. cerevisiae deletion strains, locus YLR039C, strain RIC1, active compounds read low 1 | S. cerevisiae deletion strains, locus YLR058C, strain SHM2, active compounds read low 1.02 | S. cerevisiae deletion strains, locus YLR102C, strain apc9, active compounds read low 1 | S. cerevisiae deletion strains, locus YLR221C, strain rsa3, active compounds read low 0.978 | S. cerevisiae deletion strains, locus YLR258W, strain gsy2, active compounds read low 1 | S. cerevisiae deletion strains, locus YLR262C, strain YPT6 (second series), active compounds read low 0.961 | S. cerevisiae deletion strains, locus YLR262C, strain YPT6, active compounds read low 0.944 | S. cerevisiae deletion strains, locus YLR268W, strain sec22, active compounds read low 0.965 | S. cerevisiae deletion strains, locus YLR320W, strain mms22, active compounds read low 0.922 | S. cerevisiae deletion strains, locus YLR330W, strain CHS5, active compounds read low 0.969 | S. cerevisiae deletion strains, locus YLR342W, strain FKS1 (second series), active compounds read low 0.947 | S. cerevisiae deletion strains, locus YLR342W, strain FKS1, active compounds read low 0.976 | S. cerevisiae deletion strains, locus YLR357W, strain rsc2, active compounds read low 1.01 | S. cerevisiae deletion strains, locus YLR370C, strain arc18, active compounds read low 1.01 | S. cerevisiae deletion strains, locus YLR371W, strain rom2, active compounds read low 1.02 | S. cerevisiae deletion strains, locus YLR384C, strain iki3, active compounds read low 0.984 | S. cerevisiae deletion strains, locus YML016C, strain PPZ1, active compounds read low 1 | S. cerevisiae deletion strains, locus YML032C, strain rad52, active compounds read low 1 | S. cerevisiae deletion strains, locus YML120C, strain ndi1, active compounds read low 1 | S. cerevisiae deletion strains, locus YML124C, strain tub3, active compounds read low 1 | S. cerevisiae deletion strains, locus YMR058W, strain fet3, active compounds read low 0.986 | S. cerevisiae deletion strains, locus YMR078C, strain ctf18, active compounds read low 0.999 | S. cerevisiae deletion strains, locus YMR125W, strain sto1, active compounds read low 1.01 | S. cerevisiae deletion strains, locus YMR129W, active compounds read low 0.991 | S. cerevisiae deletion strains, locus YMR205C, strain PFK2, active compounds read low 0.95 | S. cerevisiae deletion strains, locus YMR223W, strain ubp8, active compounds read low 0.993 | S. cerevisiae deletion strains, locus YMR231W, strain pep5, active compounds read low 1.01 | S. cerevisiae deletion strains, locus YMR307W, strain GAS1, active compounds read low 0.97 | S. cerevisiae deletion strains, locus YNL067W, strain RPL9B, active compounds read low 1.02 | S. cerevisiae deletion strains, locus YNL209W, strain ssb2, active compounds read low 1.01 | S. cerevisiae deletion strains, locus YNL233W, strain BNI4, active compounds read low 0.988 | S. cerevisiae deletion strains, locus YNL248C, strain rpa49, active compounds read low 0.984 | S. cerevisiae deletion strains, locus YNL250W, strain rad50, active compounds read low 1.01 | S. cerevisiae deletion strains, locus YNL271C, strain bni1, active compounds read low 1.01 | S. cerevisiae deletion strains, locus YNL298W, strain CLA4, active compounds read low 1 | S. cerevisiae deletion strains, locus YNL307C, strain MCK1, active compounds read low 0.934 | S. cerevisiae deletion strains, locus YNL322C, strain KRE1 (second series), active compounds read low 0.975 | S. cerevisiae deletion strains, locus YNR049C, strain mso1, active compounds read low 0.99 | S. cerevisiae deletion strains, locus YNR052C, strain pop2, active compounds read low 1.03 | S. cerevisiae deletion strains, locus YOL006C, strain TOP1, active compounds read low 0.907 | S. cerevisiae deletion strains, locus YOL012C, strain htz1 1.19 | S. cerevisiae deletion strains, locus YOL147C, strain pex11, active compounds read low 1 | S. cerevisiae deletion strains, locus YOR001W, strain rrp6, active compounds read low 0.995 | S. cerevisiae deletion strains, locus YOR061W, strain CKA2, active compounds read low 1 | S. cerevisiae deletion strains, locus YOR069W, strain VPS5, active compounds read low 0.997 | S. cerevisiae deletion strains, locus YOR070C, strain gyp1, active compounds read low 1.01 | S. cerevisiae deletion strains, locus YOR080W, strain dia2, active compounds read low 1.01 | S. cerevisiae deletion strains, locus YOR083W, strain WHI5, active compounds read low 1 | S. cerevisiae deletion strains, locus YOR106W, strain vam3, active compounds read low 1.01 | S. cerevisiae deletion strains, locus YOR136W, strain idh2, active compounds read low 0.984 | S. cerevisiae deletion strains, locus YOR144C, strain elg1, active compounds read low 1 | S. cerevisiae deletion strains, locus YOR184W, strain ser1, active compounds read low 0.893 | S. cerevisiae deletion strains, locus YOR265W, strain rbl2, active compounds read low 1 | S. cerevisiae deletion strains, locus YOR270C, strain vph1, active compounds read low 0.843 | S. cerevisiae deletion strains, locus YOR290C, strain snf2, active compounds read low 0.996 | S. cerevisiae deletion strains, locus YOR316C, strain cot1, active compounds read low 0.996 | S. cerevisiae deletion strains, locus YPL051W, strain arl3, active compounds read low 0.998 | S. cerevisiae deletion strains, locus YPL078C, strain atp4, active compounds read low 0.991 | S. cerevisiae deletion strains, locus YPL106C, strain sse1, active compounds read low 0.976 | S. cerevisiae deletion strains, locus YPL240C, strain hsp82, active compounds read low 0.995 | S. cerevisiae deletion strains, locus YPL241C, strain CIN2, active compounds read low 0.988 | S. cerevisiae deletion strains, locus YPR119W, strain clb2, active compounds read low 1 | S. cerevisiae deletion strains, locus YPR141C, strain kar3, active compounds read low 1 | S. cerevisiae deletion strains, locus YPR163C, strain tif3, active compounds read low 0.983 | S. cerevisiae deletion strains, locus YPR167C, strain met16, active compounds read low 0.994 | S. cerevisiae deletion strains, strain wtn01, active compounds read low 0.973 | S. cerevisiae strains, strain wild type, active compounds read low 0.996
